Drawing on PubChem BioAssay AID540333 (Southern Research Specialized Biocontainment Screening …, 2011), this text covers CPE inhibition for 83 compounds.

Structures are written as SMILES. In all, about 10,000 compounds went through this assay and about 320 (3.2%) were called active. No stated cut-off is given here; in the data, active means CPE inhibition mostly above about 9.1% (no sharp cut-off); inactive means mostly below about 7.2%. What follows is part of a selection rich in actives, with near analogues and random picks from the rest.

The assay in a line: Dengue virus cytopathic effect inhibitors, cell-based, CPE readout, HTS (AID 540333). Conditions: Dengue virus CPE inhibition in host cells, at 20 µM; active compounds read high.
For the compound `CCN1CCN(C(=S)NC(C)c2ccccc2)CC1` (stereo not drawn), the CPE inhibition result was “inactive”.

Regarding `CC1CCc2c(C(=O)OCC(=O)Nc3cccc(S(=O)(=O)N4CCCCCC4)c3)csc2C1` (stereo not drawn), the CPE inhibition was 11.4% (active).

`CCCCCCCNC(=O)C1(CC2CC(c3cccc(Br)c3)=NO2)CCN(C(=O)Cc2ccc(F)cc2)CC1` (stereo not drawn): the CPE inhibition is 21.7% (active).

Consider `Cc1cccc(-n2c(Cc3ccccc3)nnc2SCc2ccc([N+](=O)[O-])cc2)c1`, for which the CPE inhibition is 14.3% (active).

Turning to `Cc1ccc(NC(=O)c2cc(S(=O)(=O)NCCc3ccccc3)ccc2F)cc1Cl`, the CPE inhibition was 2.79% (inactive).

`CCOC(=O)c1c(NC(=O)C2(C)Cc3ccccc3C(=O)O2)sc2c1CCCC2` (stereo not drawn): the CPE inhibition was 4.8% (inactive).

In the case of `O=C(Nc1ccc(Cl)c(C(F)(F)F)c1)[C@@H]1CC=C[C@@H]2CCN(Cc3ccc(Cl)c(Cl)c3)C(=O)[C@@H]21`, the CPE inhibition is 9.69% (inactive).

With `COc1ccccc1OCCn1cc(/C=C(\C#N)C(=O)NCc2cccs2)c2ccccc21`, the CPE inhibition was 2.51% (inactive).

Regarding `COc1ccccc1NC(=S)N1CCN(C/C=C/c2ccccc2)CC1`, the CPE inhibition was 0.46% (inactive).

Turning to `O=C(NCC1CCCO1)C(c1cccs1)N(Cc1ccccc1)C(=O)c1ccc(-c2ccccc2)[nH]1` (stereo not drawn), the CPE inhibition is 8.12% (inactive).

Consider `O=C(CNC(=O)c1cccc(Cl)c1)N/N=C/C=C/c1ccccc1`, for which the CPE inhibition was 0.175% (inactive).

As to `O=C1N(c2ccccc2)C(c2ccc(Cl)cc2)N2CCCN12` (stereo not drawn), the CPE inhibition is 0.355% (inactive).

As for `Cc1ccc(C(=O)CCC(=O)Nc2ccc(Cl)c(S(=O)(=O)Nc3cccc(Cl)c3)c2)cc1`, the CPE inhibition was 4.45% (inactive).

Take `CC(C)OC(=O)/C(=C/c1ccc(Br)cc1)NC(=O)c1ccco1`: the CPE inhibition result was “inactive”.

As to `C=CC[C@]12CCc3sccc3C1N(c1ccc(C(=O)OCC)cc1)C2=O` (stereo partly drawn), the CPE inhibition is 19.9% (active).

As to `Cc1ccc(-c2nn(-c3ccccc3)cc2/C=C/C(=O)Nc2nccs2)cc1`, the CPE inhibition was 3.35% (inactive).

Turning to `COc1ccccc1NC(=O)C1=C(C)NC2=C(C(=O)CC(c3ccc(OC)c(OC)c3)C2)C1c1coc2ccccc2c1=O` (stereo not drawn), the CPE inhibition is 5.03% (inactive).

Take `Cc1cccn2c(=O)c(/C=C(\C#N)C(=O)NCc3ccco3)c(N3CCCC(C)C3)nc12` (stereo not drawn): the CPE inhibition is 11.3% (active).

Regarding `O=C1c2ccccc2C(=O)c2c1cccc2N1CCCC1`, the CPE inhibition is 0.885% (inactive).

For `CN(C)S(=O)(=O)n1cnc([C@@H]2[C@H]3C(=O)OC[C@@H]3C[C@@]23N=CN(Cc2ccccc2)C3=O)c1`, the CPE inhibition was 0.215% (inactive).

Regarding `COc1cc(/C=C2\C(=O)N(c3ccccc3)N=C2C)ccc1Oc1ccc([N+](=O)[O-])cc1[N+](=O)[O-]`, the CPE inhibition is 12.3% (active).

With `CC(=O)NS(=O)(=O)c1ccc(NC(=O)C2c3ccccc3Oc3ccccc32)cc1`, the CPE inhibition result is “inactive”.

On to `COC(=O)c1c(NC(=O)C2C3CCC(O3)C2C(=O)O)sc2c1CCCCCC2` (stereo not drawn), for which the CPE inhibition was 0.645% (inactive).

As for `Cc1ccc(NC(=S)NCC(C)C)cc1`, the CPE inhibition entry was “inactive”.

Consider `Cc1cc(C(=O)N/N=C/c2cc(Br)cc([N+](=O)[O-])c2O)c2ccccc2n1`, for which the CPE inhibition was 0.34% (inactive).

For the compound `CC(=O)c1cccc(NC(=O)CCCOc2ccc(C)cc2)c1`, the CPE inhibition result is “inactive”.

Consider `CCOC(=O)N1CCC(N2Cc3cccc(C(=O)N4CC(C)CC(C)C4)c3C2=O)CC1` (stereo not drawn), for which the CPE inhibition entry was “inactive”.

Turning to `Cc1cc(C)c2[nH]c(=O)c(CN(Cc3cccs3)C(=S)NCC3CCCO3)cc2c1` (stereo not drawn), the CPE inhibition is 2.9% (inactive).

On to `COc1ccc2c(C)cc(Sc3nnnn3-c3ccccc3)nc2c1`, for which the CPE inhibition was 3.01% (inactive).

For the compound `Fc1cccc(NC(=S)NCCN2CCOCC2)c1`, the CPE inhibition is 0.255% (inactive).

In the case of `CCCCCCCNC(=O)C1(CC2CC(c3ccc(Cl)cc3)=NO2)CCN(C(=O)C2(C)CC2)CC1` (stereo not drawn), the CPE inhibition was 1.24% (inactive).

With `CC(=O)c1cccc(NC(=O)C(OC(=O)c2cccs2)c2ccccc2)c1` (stereo not drawn), the CPE inhibition is 0.01% (inactive).

Take `COCCCN(C(=S)Nc1ccc(C)cc1Cl)C(C)c1ccncc1` (stereo not drawn): the CPE inhibition entry was “inactive”.

As to `CC(C)c1ccc(NCCC(=O)c2ccc(Br)cc2)cc1`, the CPE inhibition entry was “inactive”.

In the case of `COc1ccc(C2=NN(C(=O)CSc3nc4ccccc4s3)C(c3ccc(OC)cc3)C2)cc1` (stereo not drawn), the CPE inhibition was 2.96% (inactive).

Regarding `COc1cc(/C=C2\SC(N)=NC2=O)ccc1OCC(=O)Nc1ccc(C)cc1`, the CPE inhibition was 1.51% (inactive).

Turning to `CCOc1cc(/C=C2\C(=O)N(CCc3ccc(OC)c(OC)c3)C(C)=C2C(=O)OC)ccc1O`, the CPE inhibition was 2.62% (inactive).

For `CN(CC(=O)Nc1ccc(S(=O)(=O)N2CCCC2)cc1)Cc1ccc(Cl)cc1`, the CPE inhibition is 0.055% (inactive).

Turning to `O=C(Nc1cc(Cl)ccc1Cl)c1ccc(-c2ccccc2)cc1`, the CPE inhibition result is “inactive”.

On to `CC1CCCCC1NC(=S)NC(=O)c1ccccc1Br` (stereo not drawn), for which the CPE inhibition is 0.915% (inactive).

Take `CCOC(=O)C(=NC1CCCCC1)NNc1cccc(C(F)(F)F)c1`: the CPE inhibition was 5.4% (inactive).

Turning to `Cc1cccn2c(=O)c(/C=C(\C#N)C(=O)NC3CCS(=O)(=O)C3)c(N3CCC(C(N)=O)CC3)nc12` (stereo not drawn), the CPE inhibition was 0.15% (inactive).

Take `Cc1nn(-c2ccccc2)c(N2CCCC2)c1/C=N/NC(=O)c1ccccc1O`: the CPE inhibition result was “inactive”.

For the compound `COc1cc2c(cc1OC)CN(c1ccc([N+](=O)[O-])cc1C#N)CC2`, the CPE inhibition is 0.37% (inactive).

Regarding `CCOC(=O)C(C)(C)N(Cc1cccc(C)c1)S(=O)(=O)c1ccc(Cl)c([N+](=O)[O-])c1`, the CPE inhibition is 7.24% (inactive).

For `Cc1cc(C)c(S(=O)(=O)Nc2ccccc2-c2ccccc2)c(C)c1`, the CPE inhibition was 20.4% (active).

Consider `Cc1csc(NC(=O)[C@@H](NC(=O)c2ccccc2)C(C)C)n1`, for which the CPE inhibition was 0.86% (inactive).

Turning to `N#C/C(=C\c1ccc(Sc2ccccc2)o1)c1nc2ccccc2[nH]1`, the CPE inhibition was 13% (active).

Take `O=C(COc1cccc2c1CCN(Cc1ccccc1)C2=O)NCc1ccco1`: the CPE inhibition entry was “inactive”.

In the case of `O=C(COc1ccccc1[N+](=O)[O-])N/N=C/c1cccs1`, the CPE inhibition entry was “inactive”.

Consider `CCCCNC(=O)c1onc(CSc2ccc(F)c(F)c2)c1C(=O)NCCCC`, for which the CPE inhibition is 11.5% (active).

As for `O=C(Nc1nc2c(s1)CCCC2)c1cc(-c2ccccc2)nc2ccccc12`, the CPE inhibition was 5.19% (inactive).

Consider `Cc1ccc(C)c(NC(=S)N(C)CCc2ccccn2)c1`, for which the CPE inhibition entry was “inactive”.

For the compound `COc1cc(NC(=S)NC(=O)CC(C)C)ccc1NC(=O)c1cc2ccccc2o1`, the CPE inhibition is 0.02% (inactive).

Consider `O=C(COC(=O)C1(c2ccccc2F)CCCC1)Nc1ncc(C(F)(F)F)cc1Cl`, for which the CPE inhibition is 0.45% (inactive).

For `CCOP(=O)(OCC)C(NC(=O)Nc1ccccc1)C(N)=O` (stereo not drawn), the CPE inhibition is 1.93% (inactive).

As to `Cc1ccc(NC(=O)c2ccc(NCCN)c([N+](=O)[O-])c2)cc1`, the CPE inhibition is 3.98% (inactive).

Turning to `O=C(NC(=S)Nc1ccc(Cc2ccncc2)cc1)c1ccccc1`, the CPE inhibition was 0.355% (inactive).

As for `CC(=O)CSc1ccc(C(=O)O)cn1`, the CPE inhibition is 0.685% (inactive).

Take `COCCn1c(=NC(=O)c2nc3ccccc3s2)sc2cc(S(C)(=O)=O)ccc21`: the CPE inhibition was 6.63% (inactive).

Regarding `C=CCNC(=O)c1c(CSc2ccc(Cl)cc2)noc1C(=O)NCc1ccccc1`, the CPE inhibition was 11.2% (active).

In the case of `COC(=O)c1c(NC(=O)C2C3C=CC(CC3)C2C(=O)O)sc(C)c1C` (stereo not drawn), the CPE inhibition result is “inactive”.

For the compound `CCCCCC(=O)Nc1nc(C)c(-c2csc(Nc3cc(Cl)ccc3C)n2)s1`, the CPE inhibition result is “inactive”.

In the case of `Cc1ccc(-c2cc(C(F)(F)F)c(C#N)c(=O)[nH]2)cc1`, the CPE inhibition was 0.3% (inactive).

In the case of `CSc1nc(N2CCOCC2)nc2ccc(C)cc12`, the CPE inhibition is 11.8% (active).

For the compound `NC(=O)C1(NC(=O)[C@@H]2CC3(CC(c4cccc(NC(=O)[C@@H]5CCC(=O)N5)c4)=NO3)CN2C(=O)c2cnccn2)CC1` (stereo partly drawn), the CPE inhibition was 0.745% (inactive).

As to `O=C(N/N=C/c1ccc(Sc2nc3ccccc3[nH]2)o1)c1ccncc1`, the CPE inhibition is 1.17% (inactive).

As for `CCOC(=O)/C(N=Nc1sc(C(=O)OC)c(C)c1C(=O)OCC)=C(\O)CCl`, the CPE inhibition was 0.165% (inactive).

Regarding `C=CCn1c(SCC(=O)c2[nH]c(C)c(C(=O)OCC)c2C)nc2scc(-c3ccc(OC)cc3)c2c1=O`, the CPE inhibition entry is “inactive”.

As to `CS(=O)(=O)N(CC(=O)N/N=C/c1ccco1)c1ccccc1Br`, the CPE inhibition is 0.19% (inactive).

In the case of `Cc1cc(C)nc(Sc2ccc([N+](=O)[O-])cc2[N+](=O)[O-])n1`, the CPE inhibition was 14.6% (active).

`COC(=O)c1ccccc1NC(=S)N(Cc1ccc2c(c1)OCO2)Cc1cc2ccc(C)cc2[nH]c1=O`: the CPE inhibition is 33% (active).

As to `O=C(COc1cccc2c1CCN(Cc1ccc(Br)cc1)C2=O)NCc1ccco1`, the CPE inhibition is 13.9% (active).

As to `O=C(Nc1ccc(Cl)c([N+](=O)[O-])c1)c1ccncc1`, the CPE inhibition is 0.365% (inactive).

In the case of `COc1ccc(C(=O)n2cc(C(=O)c3cc(C)ccc3O)cn2)cc1OC`, the CPE inhibition is 14.3% (active).

For `Cc1ccnc(NC(=S)NC(=O)c2ccco2)c1`, the CPE inhibition is 0.58% (inactive).

Consider `CC(C)COP(=O)(c1ccc(N(C)C)cc1)C(Nc1ccccc1)c1cccnc1` (stereo not drawn), for which the CPE inhibition was 0.73% (inactive).

For `CC1=C(C#N)C(c2ccccc2)C2=C(N1)c1ccccc1C2=O` (stereo not drawn), the CPE inhibition was 1.29% (inactive).

`CCOC(=O)c1c(C)[nH]c(C2=NNC(=Nc3ccc(OCC)cc3)SC2)c1C`: the CPE inhibition was 13.2% (active).

Regarding `CC(C)(C)c1ccc(OCC(=O)N/N=C/c2ccc(N3CCOCC3)cc2)cc1`, the CPE inhibition is 1.86% (inactive).

`C=CCNC(=S)N/N=C/c1ccc(N(CC)Cc2ccccc2)cc1`: the CPE inhibition was 28.3% (active).

As for `CN(c1ccccc1)S(=O)(=O)c1cccc(NC(=O)CSc2nncn2C)c1`, the CPE inhibition was 0.35% (inactive).

`Cc1ccc(C(C(=O)NC2CCCCC2)N(C(=O)Cc2c[nH]c3ccccc23)c2ccccc2C)o1` (stereo not drawn): the CPE inhibition was 3.84% (inactive).
